GLP-1R agonist: activates the human GLP-1 receptor; P43220; HEK293 GLP-1R CRE-luciferase, luminescence, 4-6 h; cells express a hypersensitive GLP-1R form; Potency, µM (doses to about 45.6 µM), for the others: at the highest dose activation, actives largely listed as activators; 380,000 tested, 0.007% active; AID 624172; further: potency means the concentration at half of the fitted maximal effect; % of control where 0% means no effect
Target sequence (P43220 whole entry, looked up): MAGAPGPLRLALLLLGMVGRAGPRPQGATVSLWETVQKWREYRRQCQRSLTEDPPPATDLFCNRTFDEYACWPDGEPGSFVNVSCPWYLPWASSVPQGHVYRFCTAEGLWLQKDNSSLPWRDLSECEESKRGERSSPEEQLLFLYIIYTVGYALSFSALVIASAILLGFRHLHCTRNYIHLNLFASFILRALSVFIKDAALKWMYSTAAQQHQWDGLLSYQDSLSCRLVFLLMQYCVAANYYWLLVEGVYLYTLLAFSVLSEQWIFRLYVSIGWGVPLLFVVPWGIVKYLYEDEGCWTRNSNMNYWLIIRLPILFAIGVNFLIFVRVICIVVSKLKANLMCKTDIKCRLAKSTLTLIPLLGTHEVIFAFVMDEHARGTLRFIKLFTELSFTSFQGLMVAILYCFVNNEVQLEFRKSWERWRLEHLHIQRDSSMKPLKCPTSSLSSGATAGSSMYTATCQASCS
GLP-1R inv ag: acts as inverse agonist at human GLP-1 receptor; AID 624417; HEK293 GLP-1R CRE-luciferase, luminescence, 24 h; GLP-1R form is constitutively active; Potency, µM (top dose mostly 38.3 µM), for the others: at the highest dose activity change, negative = inhibition, hits mostly inhibitors; 410,000 tested, 1.6% active; further: potency means the concentration at half of the fitted maximal effect; on the % scale 0 is the no-effect control and ±100 the full control effect; nearly all actives have a fitted effect of over 55% in size
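Inverse agonists were sought by their lowering of basal cAMP reporter luciferase output in HEK293 cells stably carrying constitutively active human GLP-1R, after 24 h compound treatment.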
PTHR1 ag: activates the human parathyroid hormone receptor PTHR1; HEK293 GP2 PTHR1 cells, GloSensor cAMP luminescence, 1 h; Potency, µM (doses to about 115 µM), for inactives: top-dose activation, usual class: activators; 410,000 tested, 0.075% active; further: potency means the concentration at half of the fitted maximal effect; nearly all actives have a fitted effect of over 55% in size
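HEK-293-derived GP2 cells expressing PTHR1 and a GloSensor cAMP reporter, 3,000/well, plated overnight, given luciferin plus IBMX (each 0.5 mM as added) for 1 h at 37 °C, then compound for 1 h at 37 °C. Luminescence was read after 15 min at room temperature.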
TSHR antag: human thyrotropin receptor antagonism; TSHR-expressing cells, TSH-stimulated cAMP HTRF, 2 h; active compounds read low; activity change, negative = inhibition, % at 11.5 µM; 330,000 tested, 0.2% active; AID 504810;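 active means activity change below a set negative limit, meaning inhibition stronger than a set level, cut at about -70% in these data; inconclusive means activity change between two set negative limits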; further: on the % scale 0 is the no-effect control and ±100 the full control effect
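Cell-based HTRF cAMP assay; TSHR cells + compound, TSH EC80 (4nM final), 2 h, 37 deg C. Lysis with anti-cAMP cryptate and cAMP-d2, 30 min RT, read 665/620 nm.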
GLP1R cytotox: cytotoxicity counter-screen for GLP-1 receptor inverse agonists. HEK293 cAMP-luciferase reporter cells, luminescence, 24 h. Potency, µM (series often up to 38.3 µM), inactives show at the highest dose activity change, negative = inhibition, actives largely listed as inhibitors. 410,000 tested, 0.13% active. AID 624418;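 further: loss of luciferase light is scored as toxicity; potency means the concentration at half of the fitted maximal effect; on the % scale 0 is the no-effect control and ±100 the full control effect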
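A 23 nL compound transfer followed 12 hours of cell culture at 37 deg C; exposure then lasted 24 hr. Luciferase assay detection reagent was dispensed and plates read for luminescence after a 12 min room-temperature wait.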
* hit, by the source's call; [ ] = another dose, or the depositor's remark. Hits are enriched below; roughly 1.8% of the tested compounds scored in any of these assays. Unless noted, the call rests on the fitted dose curve; in most records, active means well fitted curve in the direction sought with a large enough effect; inconclusive means small, poorly fitted or top-dose-only effect, or another doubt; inactive means no such curve, though single readings can be large; an effect the other way counts as inactive or inconclusive.

CC1(NC(=O)CCc2ccccc2)CCN(CCCc2ccccc2)C1=O (centres undefined) was read as GLP-1R agonist -6.6%, GLP-1R inv ag 15.0%, PTHR1 ag inactive, TSHR antag -10.2 and GLP1R cytotox -1.6%.
`N/C(=N\OC(=O)/C=C/c1ccccc1)c1ccc(Cl)cc1` gave GLP-1R agonist 10.8%, GLP-1R inv ag 5.1%, PTHR1 ag -4.9%, TSHR antag 9.3 and GLP1R cytotox 11.2µM*.
Screening CC(C)c1ccccc1NC(=O)COC(=O)c1c2c(nc3ccccc13)CCN(Cc1ccccc1)C2 returned GLP-1R agonist 0.2%, GLP-1R inv ag 10µM*, PTHR1 ag inactive, TSHR antag 73.3 and GLP1R cytotox 5.0%.
For Cc1cccc(NC(=O)CSc2nnc(-c3cc(C)n(-c4ccccc4)c3C)o2)c1C the results were GLP-1R agonist 1.8%, GLP-1R inv ag inconclusive, PTHR1 ag -7.5%[57.5 µM], TSHR antag 5.9 and GLP1R cytotox -7.0%.
For O=C(NC(c1ccc(F)cc1)c1ccc2ccccc2n1)C1CCN(CCOc2ccc(Cl)cc2Cl)CC1 (centres undefined) the results were GLP-1R agonist -5.9%, GLP-1R inv ag inconclusive, PTHR1 ag inactive and GLP1R cytotox 11.2µM*.
Screening COc1ccc(NC(=O)N2CCc3c(sc4c3CCCC4)C2c2ccc(F)cc2)cc1 (centres undefined) returned GLP-1R inv ag 2.82µM*, PTHR1 ag -20.8% and GLP1R cytotox 6.0%.
Cc1cc2cc(CNC(=S)Nc3ccc(OC(F)(F)F)cc3)ccc2[nH]1 was read as GLP-1R agonist -3.0%, GLP-1R inv ag 11.2µM*, PTHR1 ag inactive, TSHR antag -9.9 and GLP1R cytotox inconclusive.
`O=C(Nc1ccc(-c2cc(C(F)(F)F)nn2-c2ccccc2)cc1)c1cccc(F)c1` gave GLP-1R inv ag inconclusive, PTHR1 ag -18.0% and GLP1R cytotox -20.3%.
`CCN1CCc2nc3sc(C(=O)c4ccccc4)c(N)c3cc2C1` gave GLP-1R inv ag -14.1%, PTHR1 ag -19.0% and GLP1R cytotox -16.7%.
O=C(OCC(=O)N(Cc1ccccc1)Cc1ccccc1)c1ccccc1O was read as GLP-1R agonist 11.1%, GLP-1R inv ag inconclusive, PTHR1 ag -36.4%, TSHR antag -4.8 and GLP1R cytotox -0.1%.
Screening C(=C\c1ccc2ccccc2n1)/c1ccccc1 returned GLP-1R agonist -2.3%, GLP-1R inv ag 10µM*, PTHR1 ag inconclusive, TSHR antag -35.2 and GLP1R cytotox -15.1%.
For CCC(=O)Nc1ccc(C)cc1-c1nc2ccccc2n(C(C)C(=O)Nc2ccccc2CC)c1=O (centres undefined) the results were GLP-1R inv ag inconclusive, PTHR1 ag -24.8% and GLP1R cytotox -22.0%.
`CCOc1c(Cl)cc(C(=O)N(Cc2ccc(N(C)C)cc2)Cc2ccco2)cc1Cl` gave GLP-1R inv ag -11.1%, PTHR1 ag -6.4% and GLP1R cytotox 0.2%.
For O=C(OCc1nnc(-c2ccccc2)o1)c1cn(-c2ccccc2)nc1-c1ccccc1 the results were GLP-1R agonist -0.9%, GLP-1R inv ag 12.6µM*, PTHR1 ag -19.5%, TSHR antag -4.7 and GLP1R cytotox 6.8%.
`CCCCCCCCCCCCCCCCCC(=O)OCCO` gave GLP-1R agonist 5.6%.
For CC/C(=N\NC(=O)c1nnn(-c2nonc2N)c1-c1cccs1)c1ccccc1 the results were GLP-1R agonist 7.1%, GLP-1R inv ag 7.94µM*, PTHR1 ag inactive, TSHR antag -1.3 and GLP1R cytotox 3.8%.
For CN(Cc1ccccc1)C(=O)C1CCN(Cc2cc3ccccc3n2Cc2ccccc2)CC1 the results were GLP-1R inv ag 10µM*, PTHR1 ag -3.6% and GLP1R cytotox 0.3%.
Cc1cccc(CN(Nc2ccccc2)c2ccccc2)n1 was read as GLP-1R agonist -4.1%, GLP-1R inv ag 10µM*, PTHR1 ag -3.2% and GLP1R cytotox -5.9%.
For CC(=O)N1CCN(c2csc3ccc(Br)cc3c2=O)CC1 the results were GLP-1R inv ag 0.4%, PTHR1 ag -11.8% and GLP1R cytotox 1.1%.
CC1CCCN(c2ccc(C(=O)Nc3ccc4c(c3)OCO4)cc2[N+](=O)[O-])C1 (centres undefined) was read as GLP-1R agonist 10.6%, GLP-1R inv ag inconclusive, PTHR1 ag inactive, TSHR antag -31.3 and GLP1R cytotox -30.4%.
COc1ccc(C2C(C#N)=C(N)N(Nc3ccccc3)C3=C2C(=O)CC(C)(C)C3)cc1C (centres undefined) was read as GLP-1R agonist -11.9%, GLP-1R inv ag inconclusive, PTHR1 ag -72.5%[57.5 µM], TSHR antag 1.5 and GLP1R cytotox 162.5%.
For O=C(/C=C/c1ccccc1)NC(NC(=S)Nc1ccc(Cl)cc1Cl)C(Cl)(Cl)Cl (centres undefined) the results were GLP-1R agonist -10.3%, GLP-1R inv ag inconclusive, PTHR1 ag inactive, TSHR antag -16.2 and GLP1R cytotox inconclusive.
`O=C1/C(=C\c2ccccc2)SC(=S)N1CCC(=O)N1CCCCC1CCO` (centres undefined) gave GLP-1R agonist 0.5%, GLP-1R inv ag inconclusive, PTHR1 ag -27.1%, TSHR antag -8.2 and GLP1R cytotox inconclusive.
For Cc1ccc(-c2nnc(SCC(=O)Nc3ccccc3F)o2)cc1 the results were GLP-1R agonist -2.1%, GLP-1R inv ag 2.24µM*, PTHR1 ag -90.8%, TSHR antag -10.1 and GLP1R cytotox -8.3%.
For O=C(Nc1ccc(Oc2cccnc2)cc1)c1ccc([N+](=O)[O-])cc1 the results were GLP-1R agonist 3.9%, GLP-1R inv ag -10.7%, PTHR1 ag -11.5%, TSHR antag 2.6 and GLP1R cytotox 15.5%.
Cc1cccc(C(=O)n2nc(-c3cccnc3)nc2NCc2ccc(F)cc2)c1 was read as GLP-1R inv ag -6.7%, PTHR1 ag -16.8% and GLP1R cytotox 6.1%.
Cc1ccc2oc(=O)c3cnn(CC(=O)N4CCN(c5ccccc5F)CC4)c3c2c1 was read as GLP-1R inv ag 3.4%, PTHR1 ag -18.8% and GLP1R cytotox 4.1%.
`CC(=O)N1CCc2cc(Br)cc(S(=O)(=O)N3CCC(C(=O)O)CC3)c21` gave GLP-1R agonist -0.5%, GLP-1R inv ag 1.9%, PTHR1 ag inconclusive, TSHR antag -105.6* and GLP1R cytotox -1.8%.
COc1ccc(/C=C2\SC(=S)N(CCCC(=O)N3CCCCC3CCO)C2=O)cc1 (centres undefined) was read as GLP-1R agonist 6.4%, GLP-1R inv ag 10µM*, PTHR1 ag inactive, TSHR antag -6.8 and GLP1R cytotox inconclusive.
For CCOc1ccccc1NC(=O)c1c(NCc2sccc2C)sc2c1CCCCC2 the results were GLP-1R inv ag -26.5%, PTHR1 ag inactive and GLP1R cytotox -2.0%.
